In PubChem BioAssay (Tox21):
Unmarked numbers belong to inactive results. Records with an inconclusive call do not appear. Where a call stands in place of a potency, no number is given. The source made the active and inactive calls. Unless noted, the call rests on the fitted dose curve; in most records, active means well fitted curve in the direction sought with a large enough effect in the repeat runs; inconclusive means weak or mixed curves; inactive means no such curve, though single readings can be large; an effect the other way counts as inactive or inconclusive.

Columns and labels:
[1] = qHTS assay to identify small molecule agonists of the hypoxia (HIF-1) signaling pathway - cell viability counter screen (AID 1224844; calls by dose curve; further: nearly all actives have a fitted effect of over 50% in size)
In short: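 CellTiter-Glo luminescence read-out, 30 min RT, taken in the same wells as the beta-lactamase HRE reporter assay; HRE-bla ME-180 cells, 0.5% dialyzed FBS, 17 hr compound treatment at 37C, 5% CO2.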

[2] = qHTS assay to identify small molecule agonists of H2AX (AID 1224845; active means well fitted activation curve with a large enough effect in the signal ratio in the repeat runs, not every such curve was filed as active; the % refers to the signal ratio)
In short: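 Phospho-H2AX Ser139 measured by HTRF (ex 320 nm; em 665 and 620 nm) after 24 hr antibody incubation. Compounds, 15 concentrations, 0.76% DMSO, were applied to CHO-K1 cells for 3hr at 37C before lysis.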

[3] = qHTS assay to identify small molecule agonists of the hypoxia (HIF-1) signaling pathway (AID 1224846; active means well fitted activation curve with a large enough effect in the signal ratio in the repeat runs, not every such curve was filed as active; the % refers to the signal ratio)
In short: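 Beta-lactamase FRET read-out (CCF4-AM substrate) from ME-180 cells carrying an HRE-driven bla reporter, after 17 hrs compound exposure at 37C/5% CO2. Cells were seeded at 2,000 per well in 0.5% dialyzed FBS medium and preincubated 5 hrs.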

[4] = qHTS assay to identify small molecule agonists of H2AX - cell viability counter screen (AID 1224847; calls by dose curve; further: top concentration of the series differs between compounds; nearly all actives have a fitted effect of over 30% in size)
In short: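 Quantitative HTS viability measurement: CHO-K1 wild-type cells in serum (10% FBS) medium, short 3 hr drug exposure at 37C with 0.76% DMSO, CellTiter-Glo luminescent detection.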

[5] = qHTS RealTime-Glo MT Cell Viability Assay in HepG2 cells - 24 hour (AID 1224867); further: nearly all actives have a fitted effect of over 50% in size
In short: (§1)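 Tox21 10K library screened in qHTS format on HepG2 cells carrying RealTime-Glo reagents. Compounds were added after a 5 h preincubation, and the luminescent signal from continuous culture was measured repeatedly during 40 h treatment.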

[6] = A CellTox Green Cytotoxicity Assay to monitor cytotoxicity in HEK293 cells - 0 hour (AID 1224869); further: nearly all actives have a fitted effect of over 50% in size
In short: (§2)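 Read-out: fluorescence of a cell-impermeant cyanine dye staining DNA of dead cells, proportional to cytotoxicity. HEK293, 600 cells/well with reagent, compound (23 nL DMSO) added after 5 h; reads at 0, 8, 16, 24, 32, 40 h.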

[7] = qHTS RealTime-Glo MT Cell Viability Assay in HepG2 cells - 40 hour (AID 1224870); further: nearly all actives have a fitted effect of over 50% in size
In short: (§3)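 Real-time viability: cells seeded at 600 per well together with NanoLuc and cell-permeant prosubstrate, compounds added after 5 h incubation. Luminescence tracked at 0, 8, 16, 24, 32 and 40 h of exposure.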

[8] = qHTS RealTime-Glo MT Cell Viability Assay in HEK293 cells - 16 hour (AID 1224872)
In short: (§4)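 Luminescence generated by NanoLuc from substrate produced by living HEK293 cells served as the viability signal. Each value reflects the reading at its stated time point during continuous 40 h compound exposure at 37 C.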

[9] = qHTS RealTime-Glo MT Cell Viability Assay in HEK293 cells - 40 hour (AID 1224874); settings: RealTime-Glo luminescence; max response: stronger effect = lower value; further: nearly all actives have a fitted effect of over 50% in size
In short: (§5)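 Luminescence readout at each listed time point; HEK293, 600 cells/well, RealTime-Glo MT reagent added with cells; compounds pinned (23 nL in DMSO) after 5 h at 37 C; continuous culture at 37 C.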

[10] = qHTS RealTime-Glo MT Cell Viability Assay in HepG2 cells - 32 hour (AID 1224877); further: nearly all actives have a fitted effect of over 55% in size
In short: as §1

[11] = qHTS RealTime-Glo MT Cell Viability Assay in HEK293 cells - 0 hour (AID 1224880); further: nearly all actives have a fitted effect of over 45% in size; further: potency means the concentration at half of the fitted maximal effect
In short: as §5

[12] = qHTS assay to identify small molecule antagonists of the estrogen related receptor (ERR) signaling pathway from Tox21 library (AID 1224848); further: nearly all actives have a fitted effect of over 50% in size
In short: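 ERR cell line, 2,000 cells/well. 6 h settle, then compound (DMSO) added; 18 h at 37 C; ONE-Glo luminescence after 30 min RT.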

[13] = qHTS assay to identify small molecule agonists of the estrogen related receptor (ERR) signaling pathway from Tox21 library (AID 1224849; calls by dose curve; further: nearly all actives have a fitted effect of over 15% in size); settings: ERR reporter cell line, ONE-Glo luciferase, 18 h; at 92.4 µM (top of the series) unless noted
In short: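 Luminescence readout (ONE-Glo, 30 min RT) after 18 h compound exposure at 37 C of NTP-supplied ERR reporter cells; cells were plated 6 h before compound addition by pin tool.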

[14] = qHTS RealTime-Glo MT Cell Viability Assay in HEK293 cells - 32 hour (AID 1224868)
In short: as §4

[15] = A CellTox Green Cytotoxicity Assay to monitor cytotoxicity in HEK293 cells - 40 hour (AID 1224871); further: nearly all actives have a fitted effect of over 45% in size
In short: as §2

[16] = qHTS RealTime-Glo MT Cell Viability Assay in HepG2 cells - 8 hour (AID 1224873); further: nearly all actives have a fitted effect of over 55% in size
In short: as §3

[17] = A CellTox Green Cytotoxicity Assay to monitor cytotoxicity in HEK293 cells - 24 hour (AID 1224875); further: nearly all actives have a fitted effect of over 45% in size
In short: as §2

[18] = A CellTox Green Cytotoxicity Assay to monitor cytotoxicity in HepG2 cells - 16 hour (AID 1224876); further: nearly all actives have a fitted effect of over 45% in size
In short: (§6)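 HepG2, 600 cells/well premixed w/ CellTox Green; 5 h settle, 37 C/5% CO2; pintool cpd add (DMSO); 37 C, 40 h; fluorescence read at 0, 8, 16, 24, 32, 40 h.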

[19] = A CellTox Green Cytotoxicity Assay to monitor cytotoxicity in HepG2 cells - 24 hour (AID 1224878); further: nearly all actives have a fitted effect of over 45% in size
In short: as §6

[20] = A CellTox Green Cytotoxicity Assay to monitor cytotoxicity in HepG2 cells - 40 hour (AID 1224879); further: nearly all actives have a fitted effect of over 40% in size
In short: as §6

| Structure (SMILES) | Potency [1] | Potency [2] | outcome [3] | Potency [4] | Potency [5] | Potency [6] | Potency [7] | Potency [8] | max response [9] [%] | Potency [10] | Potency [11] | Potency [12] | activity change, positive = activation [13] | Potency [14] | Potency [15] | Potency [16] | Potency [17] | Potency [18] | Potency [19] | Potency [20] |
| --- | --- | --- | --- | --- | --- | --- | --- | --- | --- | --- | --- | --- | --- | --- | --- | --- | --- | --- | --- | --- |
| CN(C)CCCNCCCN | inactive | inactive | inactive | inactive | inactive | inactive | inactive | inactive | 24.4 | inactive | inactive |  |  |  |  |  |  |  |  |  |
| NC(N)=N/N=C/c1c(Cl)cccc1Cl | inactive | inactive |  | inactive | inactive | inactive | inactive | inactive | -22.8 | inactive |  | inactive | -17.6% [at 42.5 µM] | inactive | inactive | inactive | inactive |  |  |  |
| CCCC(=O)OCC | inactive | inactive | inactive |  | inactive | inactive | inactive | inactive |  | inactive | inactive |  |  |  |  | inactive | inactive | inactive | inactive | inactive |
| CCCCCOC(=O)COc1cc(N2C(=O)C3=C(CCCC3)C2=O)c(F)cc1Cl | inactive | inactive | inactive |  | inactive | inactive | inactive | inactive | 4.37 | inactive | inactive |  |  | inactive | inactive |  | inactive | inactive | inactive | inactive |
| CCOC(=O)C1=C(C)NC(C)=C(C(=O)OC)C1c1cccc([N+](=O)[O-])c1 (centres undefined) | inactive | inactive | inactive | inactive |  | inactive |  |  |  |  | 5.35 µM (active) |  |  |  | inactive |  | inactive | inactive | inactive | inactive |
| CCCCOc1cc(C(=O)OCCN(CC)CC)ccc1N | inactive | inactive | inactive |  | inactive | inactive | inactive | inactive | -18 | inactive | inactive |  |  | inactive |  | inactive |  |  |  |  |
| SC1CCCC1 | inactive | inactive | inactive |  | inactive | inactive | inactive |  |  | inactive | inactive |  |  | inactive | inactive | inactive | inactive |  | inactive | inactive |
| O=S(=O)(O)c1ccc(O)c2ncccc12 | inactive | inactive | inactive |  | inactive | inactive | inactive | inactive |  | inactive | inactive |  |  | inactive | inactive | inactive |  | inactive | inactive |  |
| Cc1cc(NC(=O)C(=O)O)cc(C)c1Oc1ccc(O)c2c1CCC2 | inactive | inactive |  | inactive | inactive | inactive | inactive | inactive | -8.77 | inactive | inactive | inactive | 1.77% | inactive | inactive | inactive | inactive |  | inactive | inactive |
| CC(=O)c1c(C)c([N+](=O)[O-])c(C(C)(C)C)c([N+](=O)[O-])c1C | inactive | inactive | inactive |  | inactive | inactive | inactive |  |  | inactive | inactive |  |  |  | inactive |  | inactive | inactive | inactive | inactive |
| O=C(O)C(c1ccc(Cl)cc1)c1ccc(Cl)cc1 | inactive | inactive |  | inactive | inactive | inactive | inactive | inactive | -1.91 | inactive | inactive | inactive | -7.31% | inactive | inactive | inactive | inactive | inactive | inactive |  |
| Cn1c(NCCN(CCO)CCCc2ccc([N+](=O)[O-])cc2)cc(=O)n(C)c1=O | inactive | inactive | inactive |  | inactive | inactive | inactive | inactive | -12.1 | inactive | inactive | inactive | 4.48% [at 42.5 µM] |  |  |  | inactive |  | inactive | inactive |
| C=CCCCCCC | inactive | inactive |  | inactive | inactive | inactive | inactive | inactive | 9.99 |  | inactive | inactive | 4.67% | inactive | inactive | inactive | inactive | inactive | inactive | inactive |
| O=C(NS(=O)(=O)/C=C/c1cccs1)c1ccc(F)cc1Br | inactive | inactive | inactive |  | inactive | inactive | inactive | inactive |  |  | 19.5 µM (active) |  |  |  | inactive | inactive | inactive | inactive | inactive | inactive |
| CCCCOC(O)CC (centres undefined) | inactive | inactive | inactive |  | inactive | inactive | inactive | inactive | 3 |  | inactive |  |  | inactive | inactive | inactive | inactive | inactive | inactive |  |
| CCCc1ccccc1 | inactive | inactive | inactive |  | inactive | inactive | inactive |  |  | inactive | inactive | inactive | 2.82% |  | inactive | inactive | inactive | inactive | inactive | inactive |
